Screening data (PubChem)
The list is not random: actives were taken first. Their share in the collection is about 2.9%.
pPAFAH FP inh = pPAFAH (human) enzyme inhibition; Q13093; recombinant pPAFAH, FP-rhodamine probe fluorescence polarization; inhibition, % at 3.39 µM; 330,000 tested, 1.5% active;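 active means inhibition above the mean inhibition across the screen plus 3 SD, cut at about 25% in these data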;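 further: inhibitors block binding of the rhodamine activity-based probe so polarization drops; 0% = enzyme with DMSO and 100% = wells lacking pPAFAH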
PAFAH1B3 inh = PAFAH1B3 (human) inhibition. 340,000 tested, 0.28% active. recombinant PAFAH1B3, FP-rhodamine probe, fluorescence polarization. AID 492972. inhibition, % at 3.39 µM;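 active means inhibition above the screen-wide average of all tested compounds plus 3 SD, cut at about 25% in these data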;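 further: 0% = enzyme with DMSO only and 100% = wells lacking PAFAH1B3 protein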
LYPLA2 counter = LYPLA2 (human) inhibition in PME1 counter-screen; recombinant LYPLA2, FP-Rh probe fluorescence polarization; inhibition, % at 5.9 µM; 320,000 tested, 0.38% active; AID 2177;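 active means inhibition above the screen-wide mean plus 3 SD, limit set per campaign, cut at about 26% in these data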;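 further: 0% = LYPLA2 with DMSO and 100% = wells lacking LYPLA2 enzyme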
Target sequence (O95372 whole entry, looked up): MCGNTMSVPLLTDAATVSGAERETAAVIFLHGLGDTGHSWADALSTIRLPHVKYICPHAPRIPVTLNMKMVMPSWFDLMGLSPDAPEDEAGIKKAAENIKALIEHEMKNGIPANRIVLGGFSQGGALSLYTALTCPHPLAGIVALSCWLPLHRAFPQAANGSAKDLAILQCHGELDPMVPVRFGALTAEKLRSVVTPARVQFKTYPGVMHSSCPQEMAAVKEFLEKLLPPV
PAFAH2 FP inh = PAFAH2 (human) inhibition; inhibition, % at 3.39 µM; recombinant PAFAH2, FP-rhodamine activity probe, fluorescence polarization; 340,000 tested, 0.99% active; AID 492956;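 active means inhibition above the mean over all tested compounds plus 3 SD, cut at about 30% in these data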;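 further: inhibitors block probe labeling of enzyme so polarization drops; 0% = enzyme with DMSO and 100% = wells lacking PAFAH2 protein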
LYPLA1 inh = LYPLA1 (human) inhibition in PME1 counter-screen | recombinant LYPLA1, FP-Rh probe fluorescence polarization | inhibition, % at 5.9 µM | 320,000 tested, 0.16% active;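 active means inhibition above the mean of all tested compounds plus 3 SD, set per campaign, cut at about 14% in these data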;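 further: inhibitors block serine hydrolase probe labeling of LYPLA1 so polarization falls; 0% = enzyme with DMSO and 100% = wells lacking LYPLA1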
Target sequence (O75608 whole entry, looked up): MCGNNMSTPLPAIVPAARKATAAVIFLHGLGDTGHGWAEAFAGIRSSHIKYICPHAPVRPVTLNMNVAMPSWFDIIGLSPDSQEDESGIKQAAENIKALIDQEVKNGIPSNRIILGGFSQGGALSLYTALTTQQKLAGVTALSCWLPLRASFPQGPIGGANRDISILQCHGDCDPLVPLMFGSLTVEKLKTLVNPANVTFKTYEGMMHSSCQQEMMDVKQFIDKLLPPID
PAFAH1B2 inh = blocks human PAF acetylhydrolase 1b catalytic subunit 2; recombinant PAFAH1B2, FP-rhodamine activity probe, fluorescence polarization; P68402; inhibition, % at 3.39 µM; 340,000 tested, 1.2% active;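 active means inhibition above the mean of all tested compounds plus 3 SD, cut at about 24% in these data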;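 further: 0% = enzyme with DMSO and 100% = wells lacking PAFAH1B2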
Target sequence (P68402 whole entry, looked up): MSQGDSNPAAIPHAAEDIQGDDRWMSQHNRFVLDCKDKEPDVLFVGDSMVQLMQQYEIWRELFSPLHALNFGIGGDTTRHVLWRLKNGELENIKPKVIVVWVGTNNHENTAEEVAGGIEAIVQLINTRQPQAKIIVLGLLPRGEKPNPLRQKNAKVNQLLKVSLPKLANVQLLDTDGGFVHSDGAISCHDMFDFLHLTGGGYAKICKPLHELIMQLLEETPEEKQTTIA
PAFAH2 FP conf = PAFAH2 (human) inhibition, confirmed; shares compounds with PAFAH2 FP inh; 2,300 tested, 65% active; inhibition, % at 3.39 µM; recombinant PAFAH2, FP-rhodamine activity probe, fluorescence polarization;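 active means mean inhibition over three repeats above a set limit taken from the earlier primary screen, cut at about 30% in these data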;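 further: inhibitor blocks binding of rhodamine activity probe so polarization falls; 0% = enzyme with DMSO and 100% = wells lacking PAFAH2 protein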
* = called active by the depositor.

What do the screens show for `CCOc1ncccc1C(=O)OCC(=O)Nc1ccc2c(c1)OCCO2`?
pPAFAH FP inh: 21; PAFAH1B3 inh: 5; LYPLA2 counter: 1; PAFAH2 FP inh: 55*; LYPLA1 inh: 0; PAFAH1B2 inh: 0; PAFAH2 FP conf: 47*

Results for CC1CCCC(NC(=O)COC(=O)c2cccc(NS(=O)(=O)/C=C/c3ccccc3)c2)C1C (stereo unspecified) ?
pPAFAH FP inh: 9; PAFAH1B3 inh: 3; LYPLA2 counter: -9; PAFAH2 FP inh: 46*; LYPLA1 inh: -3; PAFAH1B2 inh: 2; PAFAH2 FP conf: 40*

Results for COc1ccc(CNC(=O)CCSCc2cccc(Cl)c2)cc1 ?
pPAFAH FP inh: 13; PAFAH1B3 inh: 3; LYPLA2 counter: -5; PAFAH2 FP inh: 8; LYPLA1 inh: 0; PAFAH1B2 inh: 18

How did Cc1ccc(NC(=O)COC(=O)c2ccn(C)n2)cc1 do in these assays?
pPAFAH FP inh: 3; PAFAH1B3 inh: -1; LYPLA2 counter: 8; PAFAH2 FP inh: 68*; LYPLA1 inh: 4; PAFAH1B2 inh: 1; PAFAH2 FP conf: 63*

Results for Cc1ccc(C)c(S(=O)(=O)Nc2ccc3oc(C)c(C(=O)O)c3c2)c1 ?
pPAFAH FP inh: 24; PAFAH1B3 inh: 7; LYPLA2 counter: 4; PAFAH2 FP inh: 38*; LYPLA1 inh: 0; PAFAH1B2 inh: -1; PAFAH2 FP conf: 14

What do the screens show for `CN(C)c1cccc(C(=O)OCC(=O)NCc2ccco2)c1`?
pPAFAH FP inh: 9; PAFAH1B3 inh: -6; LYPLA2 counter: -1; PAFAH2 FP inh: 57*; LYPLA1 inh: 2; PAFAH1B2 inh: -1; PAFAH2 FP conf: 44*

Results for COCCOc1ccc(C(F)(F)F)cc1NC(=O)COC(=O)C12CC3CC(CC(O)(C3)C1)C2 ?
pPAFAH FP inh: 3; PAFAH1B3 inh: 8; LYPLA2 counter: -1; PAFAH2 FP inh: 3; LYPLA1 inh: 0; PAFAH1B2 inh: 10

What do the screens show for `CCn1c2ccccc2c2cc(NC(=O)COC(=O)c3ccccc3F)ccc21`?
pPAFAH FP inh: 15; PAFAH1B3 inh: 6; LYPLA2 counter: 3; PAFAH2 FP inh: 2; LYPLA1 inh: -7; PAFAH1B2 inh: -1

What do the screens show for `O=C(NC1CCCC1)c1sc(=S)n2c1[nH]c(=O)c1ccccc12`?
pPAFAH FP inh: 15; PAFAH1B3 inh: 22; LYPLA2 counter: -5; PAFAH2 FP inh: 39*; LYPLA1 inh: 2; PAFAH1B2 inh: 22; PAFAH2 FP conf: 32*

What do the screens show for `COc1ccc(NC(=O)COC(=O)C23CCC(=O)N2c2ccccc2S3)cc1` (stereo unspecified)?
pPAFAH FP inh: -7; PAFAH1B3 inh: 9; LYPLA2 counter: 0; PAFAH2 FP inh: 0; LYPLA1 inh: 1; PAFAH1B2 inh: -3

How did COc1ccc(C(=O)O)cc1S(=O)(=O)Nc1ccccc1C(=O)NCc1ccc2c(c1)OCO2 do in these assays?
pPAFAH FP inh: 4; PAFAH1B3 inh: 3; LYPLA2 counter: 9; PAFAH2 FP inh: 2; LYPLA1 inh: 3; PAFAH1B2 inh: 2

Results for CCNc1ccc(C(=O)OCC(=O)Nc2cc(C)on2)cc1[N+](=O)[O-] ?
pPAFAH FP inh: 2; PAFAH1B3 inh: 14; LYPLA2 counter: 8; PAFAH2 FP inh: 31*; LYPLA1 inh: 0; PAFAH1B2 inh: -2; PAFAH2 FP conf: 31*

What do the screens show for `CC(=O)c1c(C)oc2ccc(NS(=O)(=O)c3ccc(C)cc3)cc12`?
pPAFAH FP inh: -4; PAFAH1B3 inh: 7; LYPLA2 counter: 0; PAFAH2 FP inh: 2; LYPLA1 inh: 0; PAFAH1B2 inh: 4

Results for COc1ccc(NC(=S)Nc2ccccc2)c(OC)c1 ?
pPAFAH FP inh: -1; PAFAH1B3 inh: 1; LYPLA2 counter: 1; PAFAH2 FP inh: 164*; LYPLA1 inh: 3; PAFAH1B2 inh: 0; PAFAH2 FP conf: -1

What do the screens show for `O=C(CCSCCc1ccccn1)Nc1ccc(Cl)cn1`?
pPAFAH FP inh: 1; PAFAH1B3 inh: 14; LYPLA2 counter: 1; PAFAH2 FP inh: -5; LYPLA1 inh: 0; PAFAH1B2 inh: 1

How did CCOC(=O)N1CCN(C(=O)c2ccccc2NC(=O)c2ccc(Br)cc2)CC1 do in these assays?
pPAFAH FP inh: -4; PAFAH1B3 inh: -2; LYPLA2 counter: -3; PAFAH2 FP inh: 44*; LYPLA1 inh: -1; PAFAH1B2 inh: 2; PAFAH2 FP conf: 26

How did O=C(CSc1nnc(Cn2c(=O)sc3ccccc32)n1-c1ccccc1)NCC1CCCO1 (stereo unspecified) do in these assays?
pPAFAH FP inh: -3; PAFAH1B3 inh: 6; LYPLA2 counter: 2; PAFAH2 FP inh: 5; LYPLA1 inh: 1; PAFAH1B2 inh: 10

How did CCN(CC)CCNC(=O)c1cc(-c2ccco2)nc2ccccc12 do in these assays?
pPAFAH FP inh: -1; PAFAH1B3 inh: 9; LYPLA2 counter: -1; PAFAH2 FP inh: 7; LYPLA1 inh: 2; PAFAH1B2 inh: 8

Results for Cc1cccn2c(=O)c(C=NCCO)c(NCc3ccco3)nc12 ?
pPAFAH FP inh: 1; PAFAH1B3 inh: 2; LYPLA2 counter: -1; PAFAH2 FP inh: 5; LYPLA1 inh: -4; PAFAH1B2 inh: 10

How did O=C(COC(=O)c1ccc(Cl)s1)c1cc2ccccc2o1 do in these assays?
pPAFAH FP inh: 21; PAFAH1B3 inh: -1; LYPLA2 counter: 0; PAFAH2 FP inh: 38*; LYPLA1 inh: -5; PAFAH1B2 inh: 2; PAFAH2 FP conf: 17

What do the screens show for `CC(C)CN1CCN=C1N(C)C`?
pPAFAH FP inh: -1; PAFAH1B3 inh: 2; LYPLA2 counter: -7; PAFAH2 FP inh: 4; LYPLA1 inh: -2; PAFAH1B2 inh: 4

Results for O=C(COC(=O)c1ccccc1)NC1CCCCCC1 ?
pPAFAH FP inh: 7; PAFAH1B3 inh: 8; PAFAH2 FP inh: 86*; PAFAH1B2 inh: 4; PAFAH2 FP conf: 78*

Results for O=c1oc(-c2cccs2)nc2ccccc12 ?
pPAFAH FP inh: -1; PAFAH1B3 inh: 19; LYPLA2 counter: 2; PAFAH2 FP inh: 56*; LYPLA1 inh: 0; PAFAH1B2 inh: 6; PAFAH2 FP conf: 35*

How did COc1c(O)cccc1/C=N/NC(=O)Cn1ccnc1C do in these assays?
pPAFAH FP inh: 7; PAFAH1B3 inh: 3; LYPLA2 counter: 3; PAFAH2 FP inh: -8; LYPLA1 inh: 1; PAFAH1B2 inh: -5

Results for Cc1c(N=Nc2c(-c3ccc([N+](=O)[O-])cc3)[nH]n(C(N)=S)c2=O)cccc1[N+](=O)[O-] ?
PAFAH1B3 inh: 15; PAFAH2 FP inh: 55*; PAFAH1B2 inh: 15; PAFAH2 FP conf: 36*

Results for COc1ccc(NC(=O)CCN2CCN(S(=O)(=O)c3ccc(C(C)C)cc3)CC2)cc1 ?
pPAFAH FP inh: 1; PAFAH1B3 inh: 12; LYPLA2 counter: -1; PAFAH2 FP inh: 2; LYPLA1 inh: -1; PAFAH1B2 inh: 0
